Consider 14 molecules from PubChem BioAssay.

Test [1] in a line: anti-His antibody binders, primary screen, artefact control for SMM control protein annotation, biochemical, small-molecule microarray, 635 nm fluorescence (AID 1128).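 Also: score merges feature fluorescence with signal-to-noise for each printed compound spot.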 Conditions: anti-His Alexa647 antibody binding, higher = more signal.
In test [2] the test system is Human papillomavirus type 1a E7 protein (residues 1-88). As to the kind of experiment: HPV1a E7 small-molecule binders, primary screen, biochemical, small-molecule microarray, residues 1-88, 635 nm (AID 1129). Conditions: small-molecule microarray binding, fluorescence 635 nm; higher = more signal.
In test [3] the target is Focal adhesion kinase 1 (Homo sapiens) (UniProt Q05397). In words: small-molecule microarray binders of FAK, primary screen, biochemical, 635/667 nm fluorescence, BSA, DTT (AID 1130).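 Also: composite of spot emission at 667 nm and signal to noise over triplicate slides.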 The settings on record: PTK2 binding, 635 nm fluorescence, higher = more signal.
Focal adhesion kinase 1 (Homo sapiens), sequence (Q05397 whole entry, looked up): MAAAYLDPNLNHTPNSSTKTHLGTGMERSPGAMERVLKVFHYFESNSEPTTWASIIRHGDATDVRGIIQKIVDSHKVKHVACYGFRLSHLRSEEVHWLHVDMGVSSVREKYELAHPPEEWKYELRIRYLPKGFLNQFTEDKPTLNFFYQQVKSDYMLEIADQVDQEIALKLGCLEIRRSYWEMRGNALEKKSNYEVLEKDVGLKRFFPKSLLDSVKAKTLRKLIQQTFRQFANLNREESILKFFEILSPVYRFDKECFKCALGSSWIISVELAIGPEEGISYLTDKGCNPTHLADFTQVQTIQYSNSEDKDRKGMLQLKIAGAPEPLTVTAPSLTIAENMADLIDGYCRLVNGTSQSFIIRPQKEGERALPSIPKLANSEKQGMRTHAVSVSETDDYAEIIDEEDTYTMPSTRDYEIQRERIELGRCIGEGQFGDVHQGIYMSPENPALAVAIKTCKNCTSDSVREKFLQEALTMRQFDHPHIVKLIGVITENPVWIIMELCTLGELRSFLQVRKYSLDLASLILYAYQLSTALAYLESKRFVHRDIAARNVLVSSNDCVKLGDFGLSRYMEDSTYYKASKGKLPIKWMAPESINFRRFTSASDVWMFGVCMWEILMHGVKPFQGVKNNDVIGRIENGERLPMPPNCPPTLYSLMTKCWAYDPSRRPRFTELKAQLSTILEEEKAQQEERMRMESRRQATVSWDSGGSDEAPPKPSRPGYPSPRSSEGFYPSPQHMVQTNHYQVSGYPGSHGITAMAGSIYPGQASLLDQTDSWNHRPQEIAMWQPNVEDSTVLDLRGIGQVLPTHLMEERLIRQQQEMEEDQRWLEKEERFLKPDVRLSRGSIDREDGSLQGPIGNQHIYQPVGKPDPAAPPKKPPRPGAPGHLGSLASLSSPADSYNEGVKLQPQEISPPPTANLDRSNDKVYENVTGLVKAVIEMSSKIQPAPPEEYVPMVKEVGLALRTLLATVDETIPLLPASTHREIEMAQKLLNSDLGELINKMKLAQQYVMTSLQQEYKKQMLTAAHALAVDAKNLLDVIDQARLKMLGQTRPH
In test [4] the test system is Fibrinogen (Alexa647-labelled). As to the kind of experiment: fibrinogen binders on compound microarrays, profiling panel, artefact control for SMM control-protein annotation, biochemical, small-molecule microarray, 635/667 nm fluorescence (AID 1131).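 Also: z-score merges 667 nm fluorescence with per-spot signal-to-noise over triplicate slides.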 Conditions: fibrinogen-A647 binding fluorescence, higher = more signal.
The target in test [5] is Follistatin (Homo sapiens) (UniProt P19883). In words: follistatin binders on small-molecule microarrays, primary screen, biochemical, small-molecule microarray, 635/667 nm fluorescence (AID 1132). Conditions: FST binding, 635 nm fluorescence, higher = more signal.
Follistatin (Homo sapiens), sequence (P19883 whole entry, looked up): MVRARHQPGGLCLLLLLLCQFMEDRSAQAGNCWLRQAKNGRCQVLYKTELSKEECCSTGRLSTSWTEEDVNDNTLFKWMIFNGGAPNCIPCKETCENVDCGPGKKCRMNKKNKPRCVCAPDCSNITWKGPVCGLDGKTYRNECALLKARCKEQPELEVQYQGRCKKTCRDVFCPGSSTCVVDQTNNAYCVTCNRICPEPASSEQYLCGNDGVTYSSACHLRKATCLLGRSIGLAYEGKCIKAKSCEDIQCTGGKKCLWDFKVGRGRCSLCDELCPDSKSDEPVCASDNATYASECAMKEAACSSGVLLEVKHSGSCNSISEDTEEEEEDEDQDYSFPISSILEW
Test [6] concerns the target Fibroblast growth factor 2 (Homo sapiens) (UniProt P09038). As to the kind of experiment: FGF2 binders on small-molecule microarrays, primary screen, biochemical, small-molecule microarray, 635/667 nm fluorescence (AID 1133). The settings on record: small-molecule microarray binding, FGF2, fluorescence 635/667; higher = more signal.
Test [7] in a line: mitochondrial membrane potential change in A549 cells, profiling panel, cell-based, JC-1 fluorescence, basal, 24 h, 100 nL (AID 1138).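 Also: A549 lung adenocarcinoma cells under basal conditions with no added stimulus; test concentration not given here.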 The settings on record: higher = more signal.
The test system of the next test is Lefty1. As to the kind of experiment: Lefty1 binders on small-molecule microarrays, primary screen, biochemical, small-molecule microarray, 635/667 nm fluorescence (AID 1139). The settings on record: small-molecule microarray binding, fluorescence 635/667; higher = more signal.
In test [8] the test system is wheat germ agglutinin (Triticum aestivum), Alexa647-labelled. As to the kind of experiment: wheat germ agglutinin binders on compound microarrays, profiling panel, artefact control for SMM control-protein annotation, biochemical, small-molecule microarray, 635/667 nm fluorescence (AID 1140).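 Also: score merges 667 nm feature emission with signal to noise over triplicate slides.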 Conditions: WGA-A647 binding, 635 nm fluorescence, higher = more signal.
Test [9] deals with Luciferin 4-monooxygenase (Photinus pyralis) (UniProt P08659). As to the kind of experiment: firefly luciferase enzyme inhibitors, primary screen, biochemical, luminescence, purified enzyme, 2006 set (AID 1141).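 Also: cell-free assay with purified firefly luciferase at 100 ng per well in PBS; test concentration not given here.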 Conditions: SteadyGlo luminescence, 30 min, higher = more signal, called active from +8 up or from −8 down.
Luciferin 4-monooxygenase (Photinus pyralis), sequence (P08659 whole entry, looked up): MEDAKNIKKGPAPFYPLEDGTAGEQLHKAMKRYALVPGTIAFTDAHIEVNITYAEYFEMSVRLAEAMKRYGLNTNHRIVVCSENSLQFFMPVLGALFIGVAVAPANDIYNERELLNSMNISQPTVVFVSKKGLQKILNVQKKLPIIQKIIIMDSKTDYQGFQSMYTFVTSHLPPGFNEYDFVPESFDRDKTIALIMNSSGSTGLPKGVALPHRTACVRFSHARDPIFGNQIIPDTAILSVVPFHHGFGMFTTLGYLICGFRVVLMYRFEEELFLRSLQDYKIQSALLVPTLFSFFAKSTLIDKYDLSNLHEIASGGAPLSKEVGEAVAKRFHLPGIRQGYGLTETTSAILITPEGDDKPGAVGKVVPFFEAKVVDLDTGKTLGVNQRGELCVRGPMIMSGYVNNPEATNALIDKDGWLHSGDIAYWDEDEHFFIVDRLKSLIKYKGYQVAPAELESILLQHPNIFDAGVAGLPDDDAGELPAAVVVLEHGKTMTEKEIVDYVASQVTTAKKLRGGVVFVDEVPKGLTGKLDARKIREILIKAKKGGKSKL

Each structure is given as a SMILES string. Active and inactive are the calls of the source.

Fibroblast growth factor 2 (Homo sapiens), sequence (P09038 whole entry, looked up): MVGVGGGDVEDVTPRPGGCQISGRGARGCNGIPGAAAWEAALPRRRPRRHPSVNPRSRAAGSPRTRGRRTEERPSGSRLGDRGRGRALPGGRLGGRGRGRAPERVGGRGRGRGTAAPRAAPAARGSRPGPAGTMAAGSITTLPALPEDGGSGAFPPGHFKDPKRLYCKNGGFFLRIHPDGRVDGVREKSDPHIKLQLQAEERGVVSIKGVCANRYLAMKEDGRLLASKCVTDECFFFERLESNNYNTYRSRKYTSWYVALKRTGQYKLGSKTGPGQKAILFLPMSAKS

With `CN1C(=O)C2C(C1=O)C1C=C(CCCO)C2C(c2cccs2)N1Cc1cc2c(cc1Br)OCO2` (stereo not given), the composite z-score amounted to 1.12 in [1]; 1.22 in test [2]; 1.07 in test [3]; 1.04 in test [4]; 1.35 in test [5]; 0.502 in [6]. The values for the composite z-score (with Lefty1; in test [8]) were 0.265 and 1.17, respectively. Also, the z-score in test [7] was 0.903; in test [9], -1.48 (inactive).
As to `C=C(CCCC)/C(=C/C[C@H](OC(C)=O)c1ccc(OCCO)cc1)c1cc(C(=O)OC)ccc1OC`, the composite z-score is 0.124 in test [1]; 1.04 in test [2]; 0.667 in test [3]; 0.046 in [4]; 0.935 in test [5]; 0.103 in [6]. Besides, the composite z-score in the test with Lefty1 was determined as 0.929; in test [8], 0.775. The z-score in test [7] is 1.78; in test [9], -1.69 (inactive).
Consider `O=C1c2ccccc2[C@](Cc2ccccc2I)(C(=O)NC2CC2)[C@H](c2ccc(CO)cc2)N1Cc1ccccc1C(F)(F)F`, for which the composite z-score in test [1] is 0.0698; in [2], 0.749; in [3], -0.226; in test [4], 0.938; in test [5], 1.15; in [6], 0.0532. The results for the composite z-score (in the test on Lefty1; in test [8]) were 1.26 and 1.15, respectively. Besides, the values for the z-score in test [7] and in test [9] were -0.254 and 0.0135 (inactive), respectively.
In the case of `C=CCC(OC(C)=O)[C@@H]1[C@@H](N(Cc2cccc3ccccc23)C(=O)c2cccc3ccccc23)c2cc(OCCCO)ccc2N1C(=O)c1ccc2ccccc2c1` (stereo not given in full), the composite z-score is 0.279 in [1]; 0.18 in test [2]; -0.0836 in test [3]; 0.0439 in test [4]; 1.14 in test [5]; 0.061 in [6]. For the same molecule, the values for the composite z-score (in the test with Lefty1; in test [8]) were 0.11 and -0.223, respectively. Besides, the z-score in test [7] was -0.348; in [9], 1.48 (inactive).
Consider `CC1(C)C(=O)C(c2ccccc2)=C2CN3C(=O)N(CCc4ccccc4)C(=O)C3(Cc3ccc(C(F)(F)F)cc3)C=C21` (stereo not given), for which the composite z-score in [1] was 0.478; in test [2], 1.21; in test [3] it was 1.32; in test [4], 0.414; in test [5], 0.376; in test [6] it was -0.729. Moreover, the composite z-score was -0.285 in the test on Lefty1 and 0.57 in [8]. Also, the z-score is 0.37 in test [7] and 1.24 (inactive) in [9].
Take `C=CCNC(=O)[C@H]1[C@@H]2C(=O)O[C@@H](c3ccccc3)[C@@H](c3ccccc3)N2[C@@H](c2ccc(O)cc2)[C@]12C(=O)N(C(=O)OCCOC)c1ccc(C#CCC(C(=O)OC)C(=O)OC)cc12`: the composite z-score in test [1] stood at 0.724; in test [2] it was 1.13; in test [3] it was 0.439; in test [4] it was 0.858; in [5], 1.32; in [6], 1.5. In addition, the composite z-score in the test on Lefty1 came out at 0.836; in [8] it was 0.856. Moreover, the z-score is -1.74 in test [7] and 0.315 (inactive) in test [9].
Turning to `CCOC(=O)C1=C[C@@H](c2ccccc2)N(S(=O)(=O)c2ccc(C)cc2)[C@H]1c1ccccc1`, the composite z-score in [1] was 0.421; in test [2], 0.574; in test [3], 0.681; in [4], -0.276; in test [5], 0.379; in [6], 0.466. Further, the composite z-score was found to be 0.543 with Lefty1 and 0.197 in test [8]. The results for the z-score in test [7] and in test [9] were 1.47 and 1.94 (inactive), respectively.
For `Cc1ccc(S[C@]2(C(=O)NCc3ccccc3)CC(=O)N(Cc3cc(C(F)(F)F)cc(C(F)(F)F)c3)[C@@H]2c2ccc(CO)cc2I)cc1`, the composite z-score in test [1] is -1.1; in test [2], -0.774; in [3], 0.438; in test [4] it was -0.885; in test [5], -1.18; in [6], -1.45. Moreover, the figures for the composite z-score (with Lefty1; in test [8]) were -1.25 and -0.799, respectively. In addition, the z-score in test [7] is 1.61; in test [9], -0.461 (inactive).
For `C=C(COC)/C(=C/C[C@@H](OC(C)=O)c1ccc(CO)o1)c1cc(C(=O)OC)ccc1OC`, the composite z-score in test [1] was 0.291; in test [2], 0.091; in test [3], -0.198; in test [4], -0.341; in test [5] it was 0.758; in test [6] it was -0.314. The composite z-score is 0.933 with Lefty1 and -0.188 in test [8]. The z-score in test [7] is 0.173; in test [9], -1.53 (inactive).
Turning to `O=c1cccc(-c2ccc(F)cc2)o1`, the composite z-score was 0.198 in test [1]; 0.734 in test [2]; 0.111 in test [3]; -0.191 in [4]; 0.456 in test [5]; 0.898 in test [6]. Further, the results for the composite z-score (in the test with Lefty1; in [8]) were 0.571 and 0.62, respectively. For the same molecule, the z-score in [7] is -0.0822; in test [9], 1.73 (inactive).
`COc1ccc([Si](C)(C)[C@@H]2[C@@H](CCn3cc([C@H](O)c4ccccc4)nn3)O[C@]3(C(=O)N(c4ccccc4)c4ccccc43)[C@H]2C)cc1`: the composite z-score in test [1] is -0.684; in test [2] it was 0.386; in [3] it was 0.474; in [4], -0.308; in [5], 0.586; in test [6], 0.184. Moreover, the composite z-score with Lefty1 is 0.424; in [8], -0.348. In addition, the z-score in test [7] was 0.00801; in test [9], 0.389 (inactive).
Consider `C=CCNC(=O)[C@H]1[C@@H]2C(=O)O[C@@H](c3ccccc3)[C@@H](c3ccccc3)N2[C@@H](c2ccc(OCCO)cc2)[C@]12C(=O)N(C(=O)OCCOC)c1ccc(C#Cc3ccc(OC)cc3)cc12`, for which the composite z-score in test [1] amounted to 1.25; in test [2], 1.15; in [3] it was 0.0069; in [4], 0.904; in test [5], 1.22; in test [6], 0.714. Further, the figures for the composite z-score (in the test with Lefty1; in test [8]) were 0.544 and 0.719, respectively. The z-score is -1.59 in test [7] and -1.51 (inactive) in [9].
As to `CC(C)C[C@@H]1NC(=O)[C@@H]2C[C@H](C(=O)NCCCCCC[N+](C)(C)C)[C@H](c3cccc(OCCO)c3)N2C1=O`, the composite z-score in [1] is -0.759; in test [2], -0.0265; in [3] it was -0.219; in [4], 0.0163; in test [5], 0.349; in test [6], 1.17. Also, the results for the composite z-score (in the test with Lefty1; in test [8]) were 0.34 and -0.285, respectively. Also, the results for the z-score in [7] and in test [9] were -0.547 and 0.184 (inactive), respectively.
On to `COCCCNC(=O)[C@@]1(Sc2ccc(C)cc2)CC(=O)N(C(C)C)[C@@H]1c1ccc(CO)cc1I`, for which the composite z-score in [1] is -0.578; in test [2], 0.569; in [3], -0.0285; in test [4], -0.491; in test [5], -0.035; in [6] it was -0.335. Moreover, the composite z-score with Lefty1 was -0.21; in [8], 0.271. The z-score is -0.0858 in [7] and 0.805 (inactive) in [9].
